Screens deposited in PubChem by Broad Institute.
MITF act = activators of MITF-driven TRPM1 promoter activity in SK-MEL-5 cells; activation, % at 12.5 µM; SK-MEL-5 TRPM1-promoter luciferase, 24 h; % of positive control, neutral wells = 0; 300,000 compounds, 0.75% hits;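 active = mean activation of at least 80% with every replicate also reaching 80%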
N-glyco inh = blocks N-linked glycosylation in D54 reporter cells | D54 ERlucT glycosylation luciferase reporter, 24 h; percent of 100 nM tunicamycin response | reporter increase, % at 12.5 µM | 360,000 compounds, 0.23% hits | AID 588692;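 active = mean luciferase reporter signal, scaled so untreated is 0 and the glycosylation-blocking control 100, at or above a set limit in every replicate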;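 also: luciferase carries N-glycosylation sites so blocking glycosylation raises the light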
Wnt bcat act = activates Wnt/beta-catenin signaling in a reporter cell assay; activator, plate reader; activation, % at 9.35 µM; 300,000 compounds, 1.2% hits; AID 743398; in the data active = activation above about 30%, passing the limit was not always enough
esBAF inh = blocks esBAF chromatin remodeling in mouse ES cells; AID 602393; reporter increase, % at 12.5 µM; 350,000 compounds, 2% hits; Bmi1-luciferase knock-in reporter, 24 h; 100% = twice the neutral-well signal; in the data active = activation above about 40%;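 also: a rise in the Bmi1 reporter signal indicates esBAF inhibition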
PfHsp90 set2 = reduces growth (ATP signal) of yeast expressing P. falciparum Hsp90; inhibition, % at 9.4 µM; S. cerevisiae expressing PfHsp90, BacTiter-Glo ATP, 48 h; yeast lacking PDR1 and PDR3 efflux regulators; 310,000 compounds, 0.32% hits; AID 504621;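 active = every replicate shows inhibition above about 80%, whatever the replicate mean, limit read from the data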
Vif inh = blocks HIV Vif function; AID 602346; inhibition, % at 7.49 µM; HEK293T cells, Vif self-association by quenched fluorescence, imaging, 24 h; 340,000 compounds, 0.35% hits; in the data active = inhibition above about 50%, passing the limit was not always enough
Hits are given with their value; – = inactive; ? = inconclusive; · = no result shown. A selection: hits, their analogues and other compounds. The true share with any hit is near 3%.

SMILES	MITF act	N-glyco inh	Wnt bcat act	esBAF inh	PfHsp90 set2	Vif inh
O=S(=O)(c1cccc(Cl)c1)N1CCSc2ccccc21	·	–	–	–	–	–
O=C(Nc1ccccc1[N+](=O)[O-])C1COc2ccccc2O1 (stereo not given)	–	–	–	45	–	–
Cc1ccc(SC(C)C(=O)NCc2cccnc2)cc1 (stereo not given)	–	–	·	–	–	–
O=[N+]([O-])c1ccc(Cl)c(NC(=S)N2CCCC2)c1	–	–	–	52	–	–
O=C(O)CCc1ccc(-c2ccc(Cl)cc2)n1CCC(=O)O	–	–	–	–	–	–
COc1ccc(N2C(=O)c3ccccc3NC23CCC(C)CC3)cc1 (stereo not given)	–	–	·	·	–	–
Cc1cc(Cl)ccc1OCC(=O)OCC(=O)NCCNC(=O)COC(=O)COc1ccc(Cl)cc1C	–	–	–	–	–	–
Cc1ccc(N2CN=c3s/c(=C\c4ccccn4)c(=O)n3C2)cc1	–	–	–	76.9	–	–
O=C(Cc1ccc2c(c1)OCCO2)N1CCN(c2ccccc2)CC1	–	–	–	–	–	–
COc1ccc(NC(=O)c2cnc3sccn3c2=O)cc1	–	·	41.9	·	–	·
Cc1cc(C(=O)CSc2nnnn2C)c(C)n1-c1ccc2c(c1)OCCO2	–	–	–	·	–	–
CN(C)CCCNC(=S)N(CCO)Cc1cc2cc3c(cc2[nH]c1=O)OCO3	–	–	–	–	–	–
O=C(Oc1ccc(-c2cnc3ccccc3n2)cc1)c1ccc(Cl)c([N+](=O)[O-])c1	–	–	·	·	–	–
O=C(Nc1ccc(SC(F)F)cc1)c1ccc(F)cc1	87	–	–	·	–	–
CCOC(=O)c1ccc(CSc2nnc(N)s2)cc1	·	–	·	48.4	·	–
COc1cc(/C=C/C(=O)O)ccc1S(=O)(=O)N1CCCc2ccccc21	–	–	–	·	–	96.2
CCc1ccc(N(C(=O)c2ccco2)C(C(=O)NC2CCCC2)c2ccncc2)cc1 (stereo not given)	–	–	–	42	–	·
Cc1ccc(NC(=O)c2nnn(-c3ccc4c(c3)OCCO4)c2N)cc1	99	–	–	70	–	–
COC(=O)c1c(-c2ccc(S(C)(=O)=O)cc2)sc2ccc(OC)cc12	106.6	–	46.7	59.5	·	–
Cc1ccccc1C(=O)O/N=C(\N)c1ccncc1	–	–	40	·	–	–
CC(=O)Nc1cc2c(cc1Cl)-c1ccccc1C2	–	–	–	51.8	–	–
O=C(O)CC(NC(=O)OCc1ccccc1)c1ccccc1 (stereo not given)	–	–	·	–	–	–
O=c1[nH]c2cccc(Cl)c2n(CCNc2ncc(C(F)(F)F)cc2Cl)c1=O	–	–	–	–	–	–
CC[n+]1c(/C=C/c2ccc(OC(C)=O)c(OC)c2)ccc2ccccc21	97	–	–	83	–	–
CCOc1ccccc1CNC(=O)c1cn(C)c(=O)c2c1c1ccccc1n2C	–	–	46.6	–	–	–
SMILES	MITF act	N-glyco inh	Wnt bcat act	esBAF inh	PfHsp90 set2	Vif inh
N#CC(C(=O)NCCc1ccccc1)c1nc2ccccc2nc1N1CCOCC1 (stereo not given)	–	–	·	–	–	64.0
Cc1nnc(CN(C)C(=O)c2cc(COc3ccc(F)cc3Cl)on2)o1	–	–	–	52.5	–	–
COc1cccc(NC(=O)Nc2nc(-c3ccc(OC)c(OC)c3)cs2)c1	–	–	–	43	–	–
COc1cc(-c2cnc3c(NC=O)cc(-c4cccc(NC(C)=O)c4)cn23)cc(OC)c1OC	·	–	–	–	·	72.7
Cc1ccc(-c2nnc(-c3cc(C)on3)o2)cc1	–	–	49.1	–	–	–
Cc1ccc(C2=CC(=O)CC(C)(C)C2=O)cc1	·	·	–	·	·	·
O=C(NCC1CC1)Nc1ccc(Cl)cc1	?	–	–	68	–	–
COc1ccc2c(c1)[C@H]1[C@H](CO2)[C@H](c2ccccc2)[C@]2(C)C(=O)Nc3cc(F)ccc3C(=O)N12	–	41	–	–	–	–
O=C(NNC(=O)OCc1ccccc1)OCc1ccccc1	–	–	–	–	–	–
O=C(OCC(=O)N1CCN(C(=O)c2ccco2)CC1)c1cc(-c2ccc(F)cc2)nc2ccccc12	–	–	·	–	–	–
COc1cc(C(=O)Nc2ccc(N(C)C)cc2)cc(OC)c1OC	–	–	·	71	–	·
